# Test results: paper PMC4336329 (PLoS ONE, 2015)
# The campaign covered roughly 310,000 compounds. About 14,000 (4.5%) showed an effect of 50% or more. The effect is printed as a negative number. This excerpt belongs to a sample that is enriched for strong results.
# Target: human ether-à-go-go-related gene (hERG) potassium channel (human, UniProt Q12809)
# Assay: primary screen, population patch clamp on CHO cells stably expressing hERG; higher = less effect of the substance
# 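Further: peak tail current of the secondary pulse compared with the same well before compound.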
# human ether-à-go-go-related gene (hERG) potassium channel, sequence (Q12809 whole entry, looked up): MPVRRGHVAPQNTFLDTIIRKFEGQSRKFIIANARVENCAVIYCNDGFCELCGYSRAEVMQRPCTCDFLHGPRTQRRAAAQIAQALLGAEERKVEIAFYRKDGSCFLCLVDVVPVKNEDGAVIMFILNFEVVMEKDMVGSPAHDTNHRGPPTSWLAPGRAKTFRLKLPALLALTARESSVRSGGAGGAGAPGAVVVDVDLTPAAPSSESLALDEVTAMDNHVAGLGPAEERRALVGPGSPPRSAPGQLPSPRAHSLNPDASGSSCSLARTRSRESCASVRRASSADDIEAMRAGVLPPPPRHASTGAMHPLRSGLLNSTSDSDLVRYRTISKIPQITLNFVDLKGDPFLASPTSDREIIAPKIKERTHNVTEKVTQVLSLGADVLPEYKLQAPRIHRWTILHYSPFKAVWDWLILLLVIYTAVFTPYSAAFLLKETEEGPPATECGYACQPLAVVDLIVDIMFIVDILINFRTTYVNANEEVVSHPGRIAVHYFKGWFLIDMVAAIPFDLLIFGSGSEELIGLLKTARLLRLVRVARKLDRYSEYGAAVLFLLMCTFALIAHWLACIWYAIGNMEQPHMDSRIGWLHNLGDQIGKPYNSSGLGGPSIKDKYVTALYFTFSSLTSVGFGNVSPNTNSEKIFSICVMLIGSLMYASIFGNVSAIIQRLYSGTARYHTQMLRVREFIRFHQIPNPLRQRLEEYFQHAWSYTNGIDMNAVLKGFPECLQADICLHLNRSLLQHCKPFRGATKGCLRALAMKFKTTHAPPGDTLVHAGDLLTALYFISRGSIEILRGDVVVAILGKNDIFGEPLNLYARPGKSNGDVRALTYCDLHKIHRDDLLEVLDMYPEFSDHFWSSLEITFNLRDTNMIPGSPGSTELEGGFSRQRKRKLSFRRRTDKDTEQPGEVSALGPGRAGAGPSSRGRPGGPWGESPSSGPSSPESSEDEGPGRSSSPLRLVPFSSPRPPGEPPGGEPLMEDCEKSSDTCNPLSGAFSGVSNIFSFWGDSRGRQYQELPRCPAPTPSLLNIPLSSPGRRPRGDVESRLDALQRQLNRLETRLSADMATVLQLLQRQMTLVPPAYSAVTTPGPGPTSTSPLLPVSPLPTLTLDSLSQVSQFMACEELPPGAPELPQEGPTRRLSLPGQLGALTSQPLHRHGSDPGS
row,Structure (SMILES),"hERG current change (%, negative = inhibition) at 10uM [%]"
1,Nc1c2c(nc3sc4c(c13)CCCC4)CCCC2,-70.4
2,O=C(Nc1ccccc1)NN(C(=O)CCl)c1ccccc1,6.85
3,C/C(=N\NC(=O)Cc1ccc(Cl)c(Cl)c1)c1cccnc1,-12.9
4,O=C1OC(c2ccc3c(c2)OCO3)N(C(=O)c2ccc(Cl)c(Cl)c2)c2ccccc21 (centres unmarked),15.1
5,O=c1oc2cc(OCc3ccc(C(F)(F)F)cc3)ccc2cc1-c1ccccn1,10.4
6,Cc1cc(NC(=O)c2cccc(Oc3ccccc3)c2)n[nH]1,1.16
7,NC(=O)COC(=O)c1c2c(nc3ccccc13)CCC2,9.85
8,O=C1c2cccc(Cl)c2C(=O)c2c1cccc2N1CCCC1,-9.16
9,O=C(N/C(=C\c1ccc([N+](=O)[O-])cc1)C(=O)N1CCCCC1)c1ccccc1Br,-59.4
10,NS(=O)(=O)c1ccc(CCNC(=O)C2CCN(c3ncnc4c3nc3n4CCCCC3)CC2)cc1,9.07
11,CCn1c(COc2ccc(=O)n(-c3ccccc3)n2)nnc1SC,2.39
12,CN(C/C=C/c1ccccc1)C1CCCCC1,-21.7
13,O=C(COc1ccc2ccccc2c1)N1CCN(C(=O)c2ccc([N+](=O)[O-])cc2)CC1,-76.5
14,CCCCCCCCN1[C@@H](CC(=O)OC)c2cc(C(F)(F)F)ccc2S1(=O)=O,1.99
15,COc1ccc(CN2CCN(C(=O)CCC(=O)Nc3nnc(C4CCCCC4)s3)CC2)cc1F,-50.2
16,O=C(CCc1ccccc1)NCC(c1ccco1)N1CCc2ccccc21 (centres unmarked),-56.2
17,Cc1ccc(N(CC2CO2)S(=O)(=O)c2ccc([N+](=O)[O-])cc2)cc1 (centres unmarked),-69.3
18,Cc1cc(C)n(-c2ccc(NC(=O)C3CCCCN3C(=O)c3sccc3C)cc2)n1 (centres unmarked),14.5
19,CCOC(=O)c1cc2oc(C)cc2n1CC(=O)OC1CCCCC1,-5.5
20,CN1CCN(CC(=O)Nc2ccc(OCc3ccccc3)cc2)CC1.Cl,-9.11

row,Structure (SMILES),"hERG current change (%, negative = inhibition) at 10uM [%]"
1,CS(=O)(=O)NCCSCc1c(F)cccc1Cl,1.87
2,COc1cccc(OCCn2cccc2/C=C2/C(=N)N3OC(C)=CC3=NC2=O)c1,-23.5
3,COCCN(C(=O)c1csnn1)C(C(=O)NC1CCCCC1)c1ccccc1F (centres unmarked),3.83
4,S=C(Nc1ccc(Cl)cc1)N(CCCN1CCOCC1)Cc1ccco1,-26
5,CCCNC(=O)C(Cc1cccc(C#N)c1)NC(=O)c1ccc(C#N)cc1 (centres unmarked),-55.9
6,COc1cccc(C(C(=O)NC2CCCC2)N(C(=O)c2ccco2)c2cccc(C(C)=O)c2)c1OC (centres unmarked),13.9
7,CN(C(=O)c1cc2c(s1)-c1ccccc1S(=O)(=O)C2)c1ccccc1F,-3.69
8,CCOC(=O)c1ccc(NC(=O)c2cc3c(s2)CCC3)cc1,6.15
9,CN(C(=O)/C=C/c1ccc(F)cc1)C1CCCCC1,-22.6
10,COc1ccccc1NC(=O)c1ccc(N2CC3CC(C2)c2cccc(=O)n2C3)c(NC(=O)c2cccnc2)c1 (centres unmarked),6.33
11,Cc1ccc2cc3c(nc2c1)N(c1ccccc1)CC3,2.24
12,O=C(O)c1ccc(CSc2nnc(-c3ccc(Cl)cc3)o2)cc1,26.5
13,O=C(Cn1cnc2ccccc2c1=O)NC1CCCc2ccccc21 (centres unmarked),6.08
14,Cc1ccc(C(CNS(=O)(=O)c2ccc(F)cc2)N2CCN(C)CC2)cc1 (centres unmarked),-58.3
15,COc1ccc(Cl)cc1NC(=O)COC(=O)C1CCCCC1,7.15
16,Cc1nc(SCC(=O)NC2CCS(=O)(=O)C2)c2c(C)c(C)sc2n1 (centres unmarked),6.15
17,CCOC(=O)C1=C(c2ccccc2)NC(N)=NC1c1ccc(OCc2ccc(Cl)cc2)c(OC)c1 (centres unmarked),-36.8
18,COc1ccccc1Nc1nc(N)nc(CN2CCc3ccccc3C2)n1,-44.8
19,COc1cc(OC)c2c(-c3ccccc3)cc(=O)oc2c1C(CCN1CCN(c2ccccc2)CC1)c1ccc(N(C)C)cc1 (centres unmarked),7.89
20,C/C(=N\NC(=O)c1ccn(C)n1)c1ccc(NC(=O)c2cccc(F)c2)cc1,8.11

row,Structure (SMILES),"hERG current change (%, negative = inhibition) at 10uM [%]"
1,CCn1cc(C(=O)NCc2ccco2)c(=O)c2cc(S(=O)(=O)N3CC(C)CC(C)C3)ccc21 (centres unmarked),-7.3
2,COc1ccc(-c2nnc(SCc3nnc(-c4ccccc4)o3)n2-c2ccccc2)cc1,-9.78
3,Cc1ccc(-c2nnc(Cc3ccc(Cl)cc3)o2)cc1,8.63
4,COc1ccccc1N(CC(=O)NC1CCCC1)S(=O)(=O)c1ccc(C)cc1,-5.82
5,Cc1nc(Nc2ccccc2)sc1-c1ccccc1,1.73
6,O=C(CCNS(=O)(=O)c1cccc2nsnc12)NC1CCCc2ccccc21 (centres unmarked),9.49
7,COC(=O)CC1(CC(=O)OC)C(=O)N(c2ccccc2)C(=O)N(c2ccccc2)C1=O,11.7
8,CCn1c(=O)c2c(nc3n2CC(C)CN3CCc2ccccc2)n(C)c1=O (centres unmarked),-72.6
9,CCN(CC)C(=O)C1CCCN(Cc2ccccc2)C1 (centres unmarked),9.57
10,Cc1c(C)c2cc(Cl)c(O)c(CN3CCCC(C)C3)c2oc1=O (centres unmarked),8.5
11,O=C(O)/C=C\C(=O)Nc1ccc(N2CCN(c3cccc(Cl)c3)CC2)cc1,10.2
12,O=C(CN1CCN(Cc2ccc(Cl)cc2)CC1)N1CCc2ccccc21,-67.5
13,O=C(O)c1ccc(N/N=C/c2cccc(C(F)(F)F)c2)cc1,27.3
14,O=C(/C=C/c1ccc([N+](=O)[O-])cc1)NCc1cccnc1,-42.7
15,Cc1sc2ncnc(N3CCC(C(=O)NNC(=O)COc4ccccc4Cl)CC3)c2c1C,-38.6
16,CCN(CC)CCCn1c2c(c(SCC(=O)Nc3cccc(C)c3C)nc1=O)CCC2,-55.3
17,Cc1c(C(=O)N(Cc2cccs2)C2CCS(=O)(=O)C2)oc2ccccc12 (centres unmarked),-50.2
18,O=C(Cc1cccs1)N/N=C/c1ccccn1,-7.62
19,CCN(CC)c1ccc(CNc2nc3ccccc3n2C)cc1,-49.7
